Assay results from PubChem BioAssay AID2025 (NMMLSC, 2009).
Among all 330,000 compounds or so, about 980 (0.3%) were called active.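 The calls were made as follows: active = percent response vs DMSO below 50%; inconclusive = fewer than 70 events counted for the yeast strain; inactive = the rest.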 Many of the other results were omitted from the sample, so actives are more common in it than they were.

Experiment: RPL19A-GFP expression modulators in yeast, primary screen, cell-based, S. cerevisiae, multiplex flow cytometry, MLPCN (AID 2025);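 also: median channel GFP fluorescence of the barcoded RPL19A-GFP strain; ratio of sample median GFP to plate DMSO average so 100% = DMSO; lower means less RPL19A-GFP as with rapamycin TOR inhibition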
Settings: S. cerevisiae RPL19A-GFP strain, 3 h, at 10 µM, stronger effect = lower value

Percent response vs DMSO, active:
COc1cccc(C2SCC(=O)N2c2cccc(C)c2)c1OC (stereo not drawn) 49.7% [may fluoresce violet]
COc1ccc(CCNc2cc(N3CCN(C(=O)c4ccccc4OC)CC3)ccc2[N+](=O)[O-])cc1OC 19.6% [may fluoresce violet]
COCCNC(=O)Nc1ccc2nc(-c3ccco3)c(-c3ccco3)nc2c1 23.4% [may fluoresce violet]
O=C(Nc1ccccc1)c1nnsc1S(=O)(=O)c1ccc(Cl)cc1 46.8%

Percent response vs DMSO, inactive:
Cc1ccccc1S(=O)(=O)N1[C@@H](c2cccc(Cl)c2)C(C(=O)O)=CC[C@H]1c1ccc(Cl)cc1 99.8%
Cc1cccc(NC(=S)NCc2ccc3[nH]c4c(c3c2)CCCC4)c1 105%
O=C(CCS(=O)(=O)c1cccc2nonc12)NCCc1ccccc1Cl 104%
O=C(CNC(=O)c1ccccc1)Oc1ccc([N+](=O)[O-])cc1 103%
O=C(NCc1ccccn1)c1ccc2nc(-c3ccco3)c(-c3ccco3)nc2c1 99.4%
C=CC[C@H](CC(=O)N(CCO)Cc1ccccc1)C(=O)N[C@@H](COC(=O)[C@@H](CC=C)Cc1ccc(F)cc1)Cc1ccccc1 96%
O=C1COc2ccc(S(=O)(=O)NCCc3ccc(Cl)cc3)cc2N1 103%
Cc1c(C(=O)Nc2cccc(-c3nnc4n3CCCCC4)c2)oc2ccccc12 111%
Cc1cccc(NC(=O)Cn2c(=O)n(Cc3ccccc3)c(=O)c3c(C)c(C)sc32)c1 104%
NC(=O)C1CCN(CC(O)CSc2ccc(F)cc2)CC1 (stereo not drawn) 99.8%
CC(CN1CCOCC1)OC(=O)c1ccc(C(C)(C)C)cc1 (stereo not drawn) 105%
O=C(c1ccccc1)N1CCN(c2ccc([N+](=O)[O-])c(NCc3ccco3)c2)CC1 98.5%
CCCOc1ccc(/C=N/NC(=O)C2CC2)c(OCCC)c1 101%
Cc1cccn2c(=O)c3cc(C(=O)NCC4CCCO4)c(=N)n(Cc4ccc(F)cc4)c3nc12 (stereo not drawn) 97.2%
CCOC(=O)c1c(CN(C)C)n(-c2ccccc2)c2cc(Br)c(O)cc12 98%
CC1(C)CC2CC(C)(CN2c2ncnc3ccc(Br)cc23)C1 (stereo not drawn) 105%
CCOC(=O)N1CCC(N(CCOC)C(=O)Nc2ccc(C)c(C)c2)CC1 89.6%
COc1cc(CNc2ncn[nH]2)ccc1OCc1ccccc1C 103%
C=C1CCN([C@@H](Cc2ccccc2)C(=O)N2CCOCC2)S(=O)(=O)c2ccccc21 102%
